In PubChem BioAssay (EPA / NIEHS):
Several values for one entry are separate records, joined by “and”; a condition that tells them apart may be missing. Equal entries are not always repeated. Inconclusive results are not listed. The source holds several records for some structures; these can differ, active in one and inactive in another. Activity calls are given as the source filed them. The calls were made as follows, unless noted: active = hit-call score of the fitted dose curve at least 0.9, where 1 is the maximum; inconclusive = response in the unintended direction; inactive = score below 0.9.

Experiments:
[1] = target: Agonist Androgen Response Element (ARE), AR (gene 367) (UniProt P10275); experiment: OT_AR_ARELUC_AG_1440: Odyssey Thera (OT) 24-hour CHO-K1 Luciferase Assay for Agonist Androgen Response Element (ARE) (AID 2283379)
Agonist Androgen Response Element (ARE), AR (gene 367), sequence (P10275 whole entry, looked up): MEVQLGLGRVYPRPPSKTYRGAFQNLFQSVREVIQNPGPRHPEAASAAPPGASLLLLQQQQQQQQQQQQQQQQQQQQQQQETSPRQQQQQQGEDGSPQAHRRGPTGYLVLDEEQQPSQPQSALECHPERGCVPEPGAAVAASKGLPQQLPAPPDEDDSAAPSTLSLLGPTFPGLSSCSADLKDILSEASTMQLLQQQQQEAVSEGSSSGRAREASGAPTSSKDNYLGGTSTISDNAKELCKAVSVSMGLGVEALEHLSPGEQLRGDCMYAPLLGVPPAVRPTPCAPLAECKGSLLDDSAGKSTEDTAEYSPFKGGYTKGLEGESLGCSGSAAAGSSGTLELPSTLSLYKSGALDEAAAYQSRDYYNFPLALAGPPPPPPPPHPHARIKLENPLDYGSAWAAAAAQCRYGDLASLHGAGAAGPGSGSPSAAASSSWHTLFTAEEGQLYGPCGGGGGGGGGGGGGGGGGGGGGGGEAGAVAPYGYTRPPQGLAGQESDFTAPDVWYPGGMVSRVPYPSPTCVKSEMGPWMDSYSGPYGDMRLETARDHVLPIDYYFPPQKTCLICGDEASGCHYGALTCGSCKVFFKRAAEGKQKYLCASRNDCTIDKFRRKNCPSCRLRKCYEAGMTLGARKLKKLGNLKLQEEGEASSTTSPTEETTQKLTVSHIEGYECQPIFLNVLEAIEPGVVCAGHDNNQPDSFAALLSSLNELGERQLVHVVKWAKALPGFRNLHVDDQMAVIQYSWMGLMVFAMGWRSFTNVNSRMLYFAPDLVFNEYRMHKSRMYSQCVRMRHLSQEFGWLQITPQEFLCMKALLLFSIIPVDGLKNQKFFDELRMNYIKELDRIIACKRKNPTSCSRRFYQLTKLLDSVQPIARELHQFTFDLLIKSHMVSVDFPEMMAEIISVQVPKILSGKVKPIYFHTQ
Summary of the method: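 Luminescence increase above DMSO, read after a 24 h compound treatment of CHO-K1 cells expressing an androgen response element luciferase reporter, gives the single primary endpoint; concentration-response fitting used the positive direction.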

[2] = target: Retinoic acid receptor RXR-alpha (Homo sapiens) (UniProt P19793); experiment: OT_NURR1_NURR1RXRa_0480: Odyssey Thera (OT) 8-hour HEK293T Protein Complementation Assay for Nurr1/retinoid X receptor (RXR) (AID 2283385)
Retinoic acid receptor RXR-alpha (Homo sapiens), sequence (P19793 whole entry, looked up, the tested form may be a part): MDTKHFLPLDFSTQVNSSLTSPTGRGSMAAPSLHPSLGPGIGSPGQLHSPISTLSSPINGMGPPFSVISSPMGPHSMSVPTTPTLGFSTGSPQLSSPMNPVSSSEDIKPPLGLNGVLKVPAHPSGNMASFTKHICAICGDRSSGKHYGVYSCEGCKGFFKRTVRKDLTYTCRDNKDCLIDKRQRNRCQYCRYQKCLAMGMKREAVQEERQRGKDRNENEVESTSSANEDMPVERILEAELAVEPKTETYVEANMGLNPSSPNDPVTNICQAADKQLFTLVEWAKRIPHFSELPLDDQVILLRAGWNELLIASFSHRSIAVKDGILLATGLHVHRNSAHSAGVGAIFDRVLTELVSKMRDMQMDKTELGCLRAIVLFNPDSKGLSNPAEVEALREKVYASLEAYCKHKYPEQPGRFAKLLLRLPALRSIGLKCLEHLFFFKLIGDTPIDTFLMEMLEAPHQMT
Summary of the method: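 Interaction of Nurr1 with RXRα read as reconstituted reporter fluorescence in a HEK293T fragment-complementation system, 8 h post-treatment; increase over DMSO baseline analysed.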

[3] = target: Retinoic acid receptor RXR-alpha (Homo sapiens) (UniProt P19793); experiment: OT_NURR1_NURR1RXRa_1440: Odyssey Thera (OT) 24-hour HEK293T Protein Complementation Assay for Nurr1/retinoid X receptor (RXR) (AID 2283386)
Summary of the method: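 Gain in fluorescence, fitted relative to DMSO, reflects Nurr1–RXRα association in HEK293T cells after 24 h dosing. Bait and prey are each linked to a reporter-protein fragment that reassembles on interaction.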

[4] = target: Peroxisome proliferator-activated receptor gamma (Homo sapiens) (UniProt P37231); experiment: OT_PPARg_PPARgSRC1_0480: Odyssey Thera (OT) 8-hour Protein-Complementation Assay for Peroxisome Proliferator-activated Receptor Gamma / SRC-1 Co-activator (AID 2283387);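 also: nuclear to cytoplasmic split Venus YFP fluorescence ratio reporting PPARg SRC-1 interaction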
Peroxisome proliferator-activated receptor gamma (Homo sapiens), sequence (P37231 whole entry, looked up, the tested form may be a part): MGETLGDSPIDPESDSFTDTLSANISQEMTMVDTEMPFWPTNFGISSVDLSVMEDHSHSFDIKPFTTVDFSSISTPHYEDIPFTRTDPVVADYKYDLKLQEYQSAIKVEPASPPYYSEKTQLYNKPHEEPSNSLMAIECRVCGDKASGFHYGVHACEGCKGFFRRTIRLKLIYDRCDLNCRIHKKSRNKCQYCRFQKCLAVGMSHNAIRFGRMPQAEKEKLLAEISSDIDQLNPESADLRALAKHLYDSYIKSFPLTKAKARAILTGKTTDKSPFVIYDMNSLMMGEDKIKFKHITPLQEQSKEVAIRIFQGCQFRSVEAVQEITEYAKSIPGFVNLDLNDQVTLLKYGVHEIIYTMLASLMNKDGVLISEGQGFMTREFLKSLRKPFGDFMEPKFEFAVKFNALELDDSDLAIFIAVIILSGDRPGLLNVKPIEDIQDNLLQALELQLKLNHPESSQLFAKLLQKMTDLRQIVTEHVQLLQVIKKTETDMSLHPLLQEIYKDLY
Summary of the method: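 Split-YFP (IFP1/IFP2) PPARg/SRC-1 reporter, HEK293T, 37 °C, 5% CO2; 8 h compound; formaldehyde fix + Draq5; high-content imaging, N/C ratio, ≥350 cells/image, positive direction vs DMSO.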

[5] = target: Peroxisome proliferator-activated receptor gamma (Homo sapiens) (UniProt P37231); experiment: OT_PPARg_PPARgSRC1_1440: Odyssey Thera (OT) 24-hour Protein-Complementation Assay for Peroxisome Proliferator-activated Receptor Gamma/ SRC-1 Co-activator (AID 2283388);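 also: nuclear to cytoplasmic ratio of reconstituted Venus YFP fluorescence in fixed imaged cells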
Summary of the method: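 Readout: nuclear-to-cytoplasmic 488 nm fluorescence ratio, ≥350 cells per image, 8 images per well, after 24 h compound exposure of HEK293T expressing PPARg/SRC-1 split-YFP fusions. Activity fitted in positive direction against DMSO.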

[6] = CEETOX_H295R_OHPREG: CeeTox H295R High-throughput Steroidogenesis Assay for OH-Pregnenolone (OHPREG) (AID 2283434; active = hit-call score of the fitted dose curve at least 0.9, where 1 is the maximum; inactive = score below 0.9); details: actives raise or lower the signal
Summary of the method: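 Readout: HPLC-MS/MS of 17alpha-hydroxypregnenolone in medium after 48 h chemical exposure of H295R cells pretreated with forskolin. Values fitted bidirectionally relative to DMSO; chemicals reducing viability to 20–70% were retested after 10-fold dilution.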

[7] = CEETOX_H295R_OHPROG: CeeTox H295R High-throughput Steroidogenesis Assay for OH-Progesterone (OHPROG) (AID 2283435; active = hit-call score of the fitted dose curve at least 0.9, where 1 is the maximum; inactive = score below 0.9;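 as to AC50: 17alpha-hydroxyprogesterone secreted into medium measured by HPLC-MS/MS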); details: actives raise or lower the signal
Summary of the method: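 Medium steroid levels read by LC-MS/MS after 48 h chemical treatment (0.1% DMSO) of human adrenal H295R cells that had been forskolin-primed (10 uM, 48 h). Gain or loss fitted against DMSO; MTT cytotoxicity checked per well.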

[8] = CEETOX_H295R_ANDR: CeeTox H295R High-throughput Steroidogenesis Assay for Androstenedione (ANDR) (AID 2283436; active = hit-call score of the fitted dose curve at least 0.9, where 1 is the maximum; inactive = score below 0.9;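 also: human H295R adrenal cells exposed for 48 h with androstenedione measured in medium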); details: actives raise or lower the signal
Summary of the method: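 Steroidogenesis in H295R adrenal cells after 48 h dosing; androstenedione quantified by LC-MS/MS, with DMSO as negative control and baseline for bidirectional curve fitting.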

[9] = CEETOX_H295R_CORTIC: CeeTox H295R High-throughput Steroidogenesis Assay for Corticosterone (CORTIC) (AID 2283437; active = hit-call score of the fitted dose curve at least 0.9, where 1 is the maximum; inactive = score below 0.9;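 also: corticosterone secreted into medium quantified by mass spectrometry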;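 as to AC50: human H295R adrenal cells prestimulated with forskolin before chemical exposure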); details: actives raise or lower the signal
Summary of the method: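 Steps: seed H295R, adhere overnight; 10 uM forskolin 48 h; replace with chemical (0.1% DMSO) 48 h; extract medium with MTBE; quantify corticosterone by HPLC-MS/MS; score bidirectionally vs DMSO.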

[10] = CEETOX_H295R_CORTISOL: CeeTox H295R High-throughput Steroidogenesis Assay for Cortisol (AID 2283438; active = hit-call score of the fitted dose curve at least 0.9, where 1 is the maximum; inactive = score below 0.9;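 also: cortisol secreted into medium quantified by LC-MS/MS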); details: actives raise or lower the signal
Summary of the method: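 Cortisol measured by HPLC-MS/MS after MTBE extraction of medium from H295R cells exposed 48 h to chemical (0.1% DMSO), following 48 h prestimulation with 10 uM forskolin. Viability assessed by MTT in the same wells.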

[11] = CEETOX_H295R_DOC: CeeTox H295R High-throughput Steroidogenesis Assay for DOC (AID 2283439; active = hit-call score of the fitted dose curve at least 0.9, where 1 is the maximum; inactive = score below 0.9); details: actives raise or lower the signal
Summary of the method: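 11-Deoxycorticosterone quantified in medium by MTBE extraction and HPLC-MS/MS after 48 h chemical exposure (0.1% DMSO) of forskolin-primed (10 uM, 48 h) H295R cells. Same-well MTT viability; data fitted bidirectionally against DMSO.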

[12] = CEETOX_H295R_PROG: CeeTox H295R High-throughput Steroidogenesis Assay for Progesterone (PROG) (AID 2283442; active = hit-call score of the fitted dose curve at least 0.9, where 1 is the maximum; inactive = score below 0.9;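 as to AC50: human H295R adrenal cells primed with 10 µM forskolin before dosing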); details: actives raise or lower the signal
Summary of the method: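 Progesterone read-out: HPLC-MS/MS on MTBE extracts of conditioned medium after 48 h chemical exposure of forskolin-primed (10 uM, 48 h) H295R cells. Gain or loss of signal was fitted relative to DMSO baseline.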

[13] = target: Estrogen receptor beta (Homo sapiens) (UniProt Q92731); experiment: OT_ER_ERbERb_1440: Odyssey Thera (OT) 24-hour HEK293T Protein-Complementation Assay for Estrogen Receptor-beta/-beta Homodimer (AID 2283380);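 also: fluorescence gain from ER beta LBD homodimer complementation read by laser scanning cytometry; scored as signal increase over DMSO baseline for both agonists and antagonists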
Estrogen receptor beta (Homo sapiens), sequence (Q92731 whole entry, looked up, the tested form may be a part): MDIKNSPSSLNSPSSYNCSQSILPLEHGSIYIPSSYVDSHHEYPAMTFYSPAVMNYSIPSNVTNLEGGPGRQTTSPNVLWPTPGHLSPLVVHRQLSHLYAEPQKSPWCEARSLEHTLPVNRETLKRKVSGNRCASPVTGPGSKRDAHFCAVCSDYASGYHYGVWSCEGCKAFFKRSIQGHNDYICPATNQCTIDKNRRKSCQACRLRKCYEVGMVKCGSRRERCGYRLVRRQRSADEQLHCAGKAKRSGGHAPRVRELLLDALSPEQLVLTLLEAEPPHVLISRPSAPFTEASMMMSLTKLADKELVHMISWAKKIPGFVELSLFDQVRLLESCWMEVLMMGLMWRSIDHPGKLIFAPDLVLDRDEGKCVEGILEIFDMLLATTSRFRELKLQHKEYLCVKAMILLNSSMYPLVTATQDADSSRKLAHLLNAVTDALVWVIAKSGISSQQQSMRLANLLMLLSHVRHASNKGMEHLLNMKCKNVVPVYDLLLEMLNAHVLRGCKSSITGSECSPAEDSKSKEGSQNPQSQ
Summary of the method: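 HEK293T cells stably expressing human ER-beta LBD (aa 310-547) PCA homodimer pair, dosed 24 h; formaldehyde-fixed, Draq5-stained. Readout: increase in nuclear (agonist) or nuclear plus cytoplasmic (antagonist) fluorescence intensity versus DMSO, gain-of-signal fitting.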

[14] = target: Bile acid receptor (Homo sapiens) (UniProt Q96RI1); experiment: OT_FXR_FXRSRC1_0480: Odyssey Thera (OT) 8-hour HEK293T Protein-Complementation Assay for Farnesoid X receptor/SRC-1 Co-activator (AID 2283383)
Bile acid receptor (Homo sapiens), sequence (Q96RI1 whole entry, looked up, the tested form may be a part): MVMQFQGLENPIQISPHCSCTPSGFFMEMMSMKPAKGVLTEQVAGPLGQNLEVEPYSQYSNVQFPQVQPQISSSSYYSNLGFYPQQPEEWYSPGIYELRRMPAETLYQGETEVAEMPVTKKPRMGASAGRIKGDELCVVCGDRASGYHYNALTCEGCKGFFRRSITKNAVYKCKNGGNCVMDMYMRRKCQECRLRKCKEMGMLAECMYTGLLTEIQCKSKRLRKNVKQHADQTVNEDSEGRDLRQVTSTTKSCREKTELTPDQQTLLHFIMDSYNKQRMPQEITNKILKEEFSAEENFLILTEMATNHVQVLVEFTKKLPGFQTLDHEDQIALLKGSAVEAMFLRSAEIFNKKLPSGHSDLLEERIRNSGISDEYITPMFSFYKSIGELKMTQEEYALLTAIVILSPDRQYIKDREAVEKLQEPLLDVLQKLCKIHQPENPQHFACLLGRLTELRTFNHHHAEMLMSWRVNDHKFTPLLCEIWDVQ
Summary of the method: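 Binding of FXR to coactivator SRC-1 was read as fluorescence from a reconstituted split reporter in HEK293T cells, 8 h after chemical addition. Only increases in signal versus DMSO were fit.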

[15] = target: Bile acid receptor (Homo sapiens) (UniProt Q96RI1); experiment: OT_FXR_FXRSRC1_1440: Odyssey Thera (OT) 24-hour HEK293T Protein-Complementation Assay for Farnesoid X receptor/SRC-1 Co-activator (AID 2283384)
Summary of the method: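 Protein-fragment complementation: FXR and SRC-1 fused to reporter fragments that reassemble on interaction, read by fluorescence intensity. Human HEK293T cells measured 24 h post-dose; positive-direction fit versus DMSO.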

[16] = target: Estrogen receptor (Homo sapiens) (UniProt P03372); experiment: OT_ERa_GFPERaERE_0120: Odyssey Thera (OT) 2-hour HeLa Transcription Induction Assay for Estrogen Receptor (AID 2283382)
Estrogen receptor (Homo sapiens), sequence (P03372 whole entry, looked up): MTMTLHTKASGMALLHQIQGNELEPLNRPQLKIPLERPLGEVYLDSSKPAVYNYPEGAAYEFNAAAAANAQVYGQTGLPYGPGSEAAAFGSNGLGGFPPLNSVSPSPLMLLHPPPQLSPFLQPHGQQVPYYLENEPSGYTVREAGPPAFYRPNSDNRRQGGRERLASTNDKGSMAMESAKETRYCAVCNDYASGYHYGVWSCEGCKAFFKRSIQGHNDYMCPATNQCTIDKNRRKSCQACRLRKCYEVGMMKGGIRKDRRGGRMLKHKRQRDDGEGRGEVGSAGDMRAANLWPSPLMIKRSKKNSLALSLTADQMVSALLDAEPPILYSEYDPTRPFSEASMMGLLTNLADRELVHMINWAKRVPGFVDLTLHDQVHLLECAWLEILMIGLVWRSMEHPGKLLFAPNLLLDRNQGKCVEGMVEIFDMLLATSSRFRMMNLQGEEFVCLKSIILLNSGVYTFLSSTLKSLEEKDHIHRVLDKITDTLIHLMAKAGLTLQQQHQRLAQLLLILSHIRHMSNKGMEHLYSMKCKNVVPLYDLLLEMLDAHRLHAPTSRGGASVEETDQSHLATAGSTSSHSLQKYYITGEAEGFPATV
Summary of the method: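 Fluorescence-microscopy images of the GFP-ERα/ERE reporter, scored by high-content image algorithms, give the readout. HeLa exposure lasted 2 h, and only signal increase over DMSO was fitted.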

Measured: AC50

CCOC(=O)COc1cc(-c2nn(C)c(OC(F)F)c2Cl)c(F)cc1Cl
not listed: [13] | [14] | [15] | [16]
inactive: all other assays above

CC(C)N(C(=O)SCC(Cl)=C(Cl)Cl)C(C)C
active: [14] 21.9 µM | [15] 80.5 µM | [2] 74.3 µM and 85 µM | [3] 77.9 µM
inactive: [13] | [3]

CNc1cnn(-c2cccc(C(F)(F)F)c2)c(=O)c1Cl
not listed: [1] | [5] | [8] | [16]
inactive: all other assays above

COc1cccc(C(=O)NN(C(=O)c2cc(C)cc(C)c2)C(C)(C)C)c1C
inactive: [13] | [3] | [4] | [6] | [12]
active: [14] 14.7 µM | [15] 27 µM

CCCCN(CC)c1c([N+](=O)[O-])cc(C(F)(F)F)cc1[N+](=O)[O-]
not listed: [1] | [5] | [8] | [14] | [15] | [16]
inactive: all other assays above

CNC(=O)Oc1cccc2c1OC(C)(C)O2
inactive: [16] | [15] | [2] | [4] | [6] | [9] | [10] | [11]
active: [7] 30.9 µM | [12] 4.74 µM

Nc1nc(N)nc(NC2CC2)n1
inactive: [13] | [15] | [3] | [6] | [7] | [9] | [10] | [11] | [12]

CN(C)[C@@H]1C(=O)C(C(N)=O)=C(O)[C@@]2(O)C(=O)C3=C(O)c4c(O)cccc4[C@@](C)(O)[C@H]3[C@H](O)[C@@H]12
inactive: [3] | [4] | [5]
active: [3] 23.7 µM

O=C(O)c1cc(Oc2ccc(C(F)(F)F)cc2Cl)ccc1[N+](=O)[O-]
inactive: [13] | [4] | [6] | [7] | [9] | [10] | [11] | [12]

CCOP(=O)(SC(C)CC)N1CCSC1=O (stereo not drawn)
inactive: [3] | [4]

CCC(=NOC/C=C/Cl)C1=C(O)CC(C2CCOCC2)CC1=O (stereo not drawn)
inactive: [13] | [3] | [4]

CN(C)NC(=O)CCC(=O)O
active: [13] 16.8 µM
inactive: [2] | [3] | [4] | [6] | [7] | [12]

O=[N+]([O-])c1cc(C(F)(F)F)c(Cl)c([N+](=O)[O-])c1Nc1ncc(C(F)(F)F)cc1Cl
active: [16] 77.7 µM | [3] 0.641 µM
inactive: [4] | [5]

CCOP(=S)(OCC)Oc1ccc2c(C)c(Cl)c(=O)oc2c1
active: [7] 1.67 µM | [11] 1.23 µM | [12] 2.59 µM
inactive: [13] | [3] | [4] | [6] | [9] | [10]

CCOP(=S)(OCC)Oc1ccc([N+](=O)[O-])cc1
inactive: [2] | [3] | [4] | [5] | [6] | [9]
active: [7] 0.39 µM | [10] 1.93 µM | [11] 0.775 µM | [12] 0.444 µM

COP(=O)(NC(C)=O)SC (stereo not drawn)
not listed: [1] | [6] | [8] | [14] | [15] | [16]
inactive: all other assays above

CCOP(=S)(OCC)Oc1cc(C)nc(C(C)C)n1
active: [7] 6.6 µM | [9] 36.6 µM | [10] 50 µM | [12] 26 µM
inactive: [4] | [6] | [11]

CCc1cccc(C)c1N(C(=O)CCl)C(C)COC (stereo not drawn)
inactive: [13] | [3] | [4] | [5] | [6] | [7] | [12]

S=C1NCCN1
inactive: [3] | [4] | [5]

CN(C)C(=O)Nc1cccc(C(F)(F)F)c1
active: [7] 52.6 µM
inactive: [13] | [2] | [3] | [4] | [5] | [6] | [12]

CC(C)[C@H](C(=O)O[C@H](C#N)c1cccc(Oc2ccccc2)c1)c1ccc(Cl)cc1
inactive: [13] | [3] | [4]

CCOP(=S)(Oc1cnc(C(C)(C)C)nc1)OC(C)C (stereo not drawn)
inactive: [3] | [4] | [5]
active: [3] 78.8 µM

N#CSCSC#N
active: [14] 11.4 µM
inactive: [13] | [4]

CC(=NC#N)N(C)Cc1ccc(Cl)nc1
inactive: [13] | [2] | [3] | [4] | [5]

COc1cc(OC)nc(Sc2cccc(Cl)c2C(=O)O)n1
inactive: [3] | [4]

CC(C1CC1)C(O)(Cn1cncn1)c1ccc(Cl)cc1 (stereo not drawn)
inactive: [2] | [4] | [5]
active: [13] 31.1 µM | [6] 4.38 µM | [7] 3.21 µM | [12] 2.23 µM

CCOP(=S)(OCC)SCCSCC
inactive: [13] | [4] | [5]

CNC(=O)ON=C(C)SC
not listed: [1] | [8] | [14] | [15] | [16]
inactive: all other assays above

COP(=O)(OC)C(O)C(Cl)(Cl)Cl (stereo not drawn)
active: [15] 25.1 µM
inactive: [14] | [3] | [4]

CCCSP(=O)(OCC)Oc1ccc(Br)cc1Cl (stereo not drawn)
active: [14] 25 µM
inactive: [13] | [15] | [3] | [4] | [6] | [7] | [12]

CN1COCN(Cc2cnc(Cl)s2)C1=N[N+](=O)[O-]
inactive: [15] | [2] | [3] | [4]

CCc1cnc(C2=NC(C)(C(C)C)C(=O)N2)c(C(=O)O)c1 (stereo not drawn)
inactive: [3] | [4] | [5]

FC(F)C(F)(F)OCC(Cn1cncn1)c1ccc(Cl)cc1Cl (stereo not drawn)
inactive: [13] | [14] | [4] | [6] | [7] | [9] | [10] | [11] | [12]

C#CC(C)(C)NC(=O)c1cc(Cl)cc(Cl)c1
active: [6] 13.4 µM | [7] 23.7 µM | [11] 7.45 µM | [12] 10.4 µM
inactive: [2] | [9] | [10]

CCNc1nc(Cl)nc(NC(C)(C)C#N)n1
inactive: [13] | [3] | [4] | [6] | [7] | [9] | [10] | [11] | [12]

CCOP(=S)(OCC)OC(Cl)C(Cl)(Cl)Cl (stereo not drawn)
inactive: [13] | [3] | [4]

CON=C(C(=O)OC)c1ccccc1CON=C(C)c1cccc(C(F)(F)F)c1
inactive: [3] | [4]

C=C(C)[C@H]1Cc2c(ccc3c2O[C@@H]2COc4cc(OC)c(OC)cc4[C@@H]2C3=O)O1
active: [14] 12.7 µM | [15] 9.92 µM | [3] 22.2 µM
inactive: [3] | [4]

CC1=NNC(=O)N(/N=C/c2cccnc2)C1
inactive: [13] | [3] | [4]
